Assay results: PubChem BioAssay AID1159580 (chemical genetic matrix, 2015)
About 2,000 (36%) of roughly 5,500 compounds were called active. Inconclusive results (about 18%) are left out. Rule as the data show it: active = normalized growth mostly below about 0.91 (no sharp cut-off); inconclusive = no clear call, values can overlap the other calls; inactive = mostly above about 0.92. Some of the results follow.

Assay: chemical genetic growth profiling, strain panel (AID 1159580);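 also: tested at 20 µM; growth read once vehicle control cultures reached saturation at 30 °C; 1 = growth at the plate median or of vehicle wells; lower values mean less growth of the strain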
Conditions: growth OD

Measured: normalized growth

CC(Oc1ccccc1)C(=O)N[C@@H]1C(=O)N2[C@@H]1SC(C)(C)[C@@H]2C(=O)O (some centres not stated)
inactive: S. cerevisiae deletion strains, locus YJR075W, strain HOC1, hits give low values 1.01 | S. cerevisiae deletion strains, locus YKL009W, strain mrt4, hits give low values 0.995 | S. cerevisiae deletion strains, locus YKL068W, hits give low values 1.01 | S. cerevisiae deletion strains, locus YKL085W, strain MDH1 (second series), hits give low values 1 | S. cerevisiae deletion strains, locus YKL085W, strain MDH1, hits give low values 1 | S. cerevisiae deletion strains, locus YKL160W, strain elf1, hits give low values 0.985 | S. cerevisiae deletion strains, locus YKL190W, strain CNB1, hits give low values 1.01 | S. cerevisiae deletion strains, locus YKR001C, strain vps1, hits give low values 1.02 | S. cerevisiae deletion strains, locus YKR026C, strain gcn3, hits give low values 0.993 | S. cerevisiae deletion strains, locus YKR091W, strain srl3, hits give low values 0.993 | S. cerevisiae deletion strains, locus YLL001W, strain dnm1, hits give low values 0.983 | S. cerevisiae deletion strains, locus YLL026W, hits give low values 0.998 | S. cerevisiae deletion strains, locus YLL041C, strain sdh2, hits give low values 0.992 | S. cerevisiae deletion strains, locus YLR027C, strain aat2, hits give low values 1 | S. cerevisiae deletion strains, locus YLR039C, strain RIC1, hits give low values 1.02 | S. cerevisiae deletion strains, locus YLR058C, strain SHM2, hits give low values 1.01 | S. cerevisiae deletion strains, locus YLR102C, strain apc9, hits give low values 1.02 | S. cerevisiae deletion strains, locus YLR113W, strain HOG1, hits give low values 1.01 | S. cerevisiae deletion strains, locus YLR221C, strain rsa3, hits give low values 0.981 | S. cerevisiae deletion strains, locus YLR258W, strain gsy2, hits give low values 0.986 | S. cerevisiae deletion strains, locus YLR262C, strain YPT6 (second series), hits give low values 1.01 | S. cerevisiae deletion strains, locus YLR262C, strain YPT6, hits give low values 1.04 | S. cerevisiae deletion strains, locus YLR268W, strain sec22, hits give low values 1.03 | S. cerevisiae deletion strains, locus YLR320W, strain mms22, hits give low values 0.984 | S. cerevisiae deletion strains, locus YLR330W, strain CHS5, hits give low values 1.01 | S. cerevisiae deletion strains, locus YLR342W, strain FKS1 (second series), hits give low values 1 | S. cerevisiae deletion strains, locus YLR342W, strain FKS1, hits give low values 1 | S. cerevisiae deletion strains, locus YLR357W, strain rsc2, hits give low values 0.978 | S. cerevisiae deletion strains, locus YLR370C, strain arc18, hits give low values 0.992 | S. cerevisiae deletion strains, locus YLR371W, strain rom2, hits give low values 1.02 | S. cerevisiae deletion strains, locus YLR384C, strain iki3, hits give low values 0.992 | S. cerevisiae deletion strains, locus YLR418C, strain cdc73, hits give low values 1.04 | S. cerevisiae deletion strains, locus YML016C, strain PPZ1, hits give low values 1.02 | S. cerevisiae deletion strains, locus YML032C, strain rad52, hits give low values 1.02 | S. cerevisiae deletion strains, locus YML120C, strain ndi1, hits give low values 0.985 | S. cerevisiae deletion strains, locus YML124C, strain tub3, hits give low values 1.02 | S. cerevisiae deletion strains, locus YMR058W, strain fet3, hits give low values 1 | S. cerevisiae deletion strains, locus YMR078C, strain ctf18, hits give low values 1.03 | S. cerevisiae deletion strains, locus YMR125W, strain sto1, hits give low values 0.992 | S. cerevisiae deletion strains, locus YMR129W, hits give low values 0.99 | S. cerevisiae deletion strains, locus YMR205C, strain PFK2, hits give low values 0.995 | S. cerevisiae deletion strains, locus YMR223W, strain ubp8, hits give low values 1.01 | S. cerevisiae deletion strains, locus YMR231W, strain pep5, hits give low values 1 | S. cerevisiae deletion strains, locus YMR263W, strain SAP30, hits give low values 1.01 | S. cerevisiae deletion strains, locus YMR307W, strain GAS1, hits give low values 1.02 | S. cerevisiae deletion strains, locus YNL067W, strain RPL9B, hits give low values 1.01 | S. cerevisiae deletion strains, locus YNL071W, strain lat1, hits give low values 0.996 | S. cerevisiae deletion strains, locus YNL128W, strain TEP1, hits give low values 1.02 | S. cerevisiae deletion strains, locus YNL153C, strain GIM3, hits give low values 1.01 | S. cerevisiae deletion strains, locus YNL183C, strain NPR1, hits give low values 0.972 | S. cerevisiae deletion strains, locus YNL209W, strain ssb2, hits give low values 0.996 | S. cerevisiae deletion strains, locus YNL233W, strain BNI4, hits give low values 1.02 | S. cerevisiae deletion strains, locus YNL248C, strain rpa49, hits give low values 0.991 | S. cerevisiae deletion strains, locus YNL250W, strain rad50, hits give low values 1.03 | S. cerevisiae deletion strains, locus YNL271C, strain bni1, hits give low values 1.02 | S. cerevisiae deletion strains, locus YNL298W, strain CLA4, hits give low values 1.03 | S. cerevisiae deletion strains, locus YNL307C, strain MCK1, hits give low values 1.03 | S. cerevisiae deletion strains, locus YNL322C, strain KRE1 (second series), hits give low values 1.01 | S. cerevisiae deletion strains, locus YNL322C, strain KRE1, hits give low values 1.01 | S. cerevisiae deletion strains, locus YNR049C, strain mso1, hits give low values 0.992 | S. cerevisiae deletion strains, locus YNR052C, strain pop2, hits give low values 1.02 | S. cerevisiae deletion strains, locus YOL006C, strain TOP1, hits give low values 1.05 | S. cerevisiae deletion strains, locus YOL012C, strain htz1 1.34 | S. cerevisiae deletion strains, locus YOL147C, strain pex11, hits give low values 1.02 | S. cerevisiae deletion strains, locus YOR001W, strain rrp6, hits give low values 1 | S. cerevisiae deletion strains, locus YOR061W, strain CKA2, hits give low values 1.02 | S. cerevisiae deletion strains, locus YOR069W, strain VPS5, hits give low values 1.01 | S. cerevisiae deletion strains, locus YOR070C, strain gyp1, hits give low values 0.992 | S. cerevisiae deletion strains, locus YOR080W, strain dia2, hits give low values 0.988 | S. cerevisiae deletion strains, locus YOR083W, strain WHI5, hits give low values 0.984 | S. cerevisiae deletion strains, locus YOR106W, strain vam3, hits give low values 0.979 | S. cerevisiae deletion strains, locus YOR136W, strain idh2, hits give low values 1.02 | S. cerevisiae deletion strains, locus YOR144C, strain elg1, hits give low values 1.03 | S. cerevisiae deletion strains, locus YOR184W, strain ser1, hits give low values 1.02 | S. cerevisiae deletion strains, locus YOR231W, strain MKK1, hits give low values 1.02 | S. cerevisiae deletion strains, locus YOR265W, strain rbl2, hits give low values 0.991 | S. cerevisiae deletion strains, locus YOR270C, strain vph1, hits give low values 1.04 | S. cerevisiae deletion strains, locus YOR290C, strain snf2, hits give low values 1.03 | S. cerevisiae deletion strains, locus YOR316C, strain cot1, hits give low values 1.02 | S. cerevisiae deletion strains, locus YPL051W, strain arl3, hits give low values 1.01 | S. cerevisiae deletion strains, locus YPL055C, strain LGE1, hits give low values 1.02 | S. cerevisiae deletion strains, locus YPL078C, strain atp4, hits give low values 0.994 | S. cerevisiae deletion strains, locus YPL106C, strain sse1, hits give low values 0.968 | S. cerevisiae deletion strains, locus YPL240C, strain hsp82, hits give low values 0.994 | S. cerevisiae deletion strains, locus YPL241C, strain CIN2, hits give low values 1.01 | S. cerevisiae deletion strains, locus YPL256C, strain CLN2, hits give low values 1.03 | S. cerevisiae deletion strains, locus YPR119W, strain clb2, hits give low values 1.02 | S. cerevisiae deletion strains, locus YPR141C, strain kar3, hits give low values 1.02 | S. cerevisiae deletion strains, locus YPR163C, strain tif3, hits give low values 1.04 | S. cerevisiae deletion strains, locus YPR167C, strain met16, hits give low values 1.02 | S. cerevisiae deletion strains, strain wtn01, hits give low values 1.02 | S. cerevisiae strains, strain wild type, hits give low values 1.02
